Results from PubChem BioAssay AID1159580 (chemical genetic matrix, 2015).
Values joined by “and” are separate entries in the source; they are usually repeats but may differ in a detail not shown here. Identical values can stand only once. In all, about 5,500 compounds went through this assay and about 2,000 (36%) were called active. Not shown: some 18% with an inconclusive outcome. Cut-off read from the data, not from the text of the source: active = normalized growth mostly below about 0.91 (no sharp cut-off); inconclusive = no clear call, values can overlap the other calls; inactive = mostly above about 0.92. This is one part of the list.

Test: chemical genetic growth profiling, strain panel (AID 1159580);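 note: tested at 20 µM; growth read once vehicle control cultures reached saturation at 30 °C; 1 = growth at the plate median or of vehicle wells; lower values mean less growth of the strain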
Details: S. cerevisiae deletion strains, growth OD

Measured: normalized growth

CC(C(=O)O)c1ccc(C(=O)c2cccs2)cc1 (configuration not stated)
inactive: locus YAL021C, strain ccr4, active compounds read low 1.02 | locus YAL026C, strain drs2, active compounds read low 1.01 | locus YAL030W, strain snc1, active compounds read low 1 | locus YBL061C, strain skt5, active compounds read low 1 | locus YBR009C, strain hhf1, active compounds read low 1.01 | locus YBR021W, strain FUR4, active compounds read low 0.987 | locus YBR023C, strain chs3, active compounds read low 0.995 | locus YBR171W, strain sec66, active compounds read low 0.985 | locus YBR229C, strain ROT2, active compounds read low 1.01 | locus YBR231C, strain swc5, active compounds read low 1 | locus YBR279W, strain paf1, active compounds read low 0.996 | locus YCL011C, strain gbp2, active compounds read low 1.01 | locus YCL016C, strain dcc1, active compounds read low 0.998 | locus YCL029C, strain bik1, active compounds read low 1.01 | locus YCL061C, strain MRC1, active compounds read low 1.01 | locus YCL069W, strain vba3, active compounds read low 0.997 | locus YCR088W, strain abp1, active compounds read low 0.996 | locus YDL005C, strain med2, active compounds read low 0.995 | locus YDL035C, strain GPR1, active compounds read low 1.01 | locus YDL040C, strain nat1, active compounds read low 0.998 | locus YDL074C, strain BRE1, active compounds read low 1 | locus YDL101C, strain DUN1, active compounds read low 1.01 | locus YDL134C, strain PPH21, active compounds read low 1 | locus YDL185W, strain tfp1, active compounds read low 0.999 | locus YDL192W, strain arf1, active compounds read low 1.01 | locus YDR001C, strain nth1, active compounds read low 0.993 | locus YDR069C, strain doa4, active compounds read low 0.994 | locus YDR101C, strain arx1, active compounds read low 1 | locus YDR137W, strain rgp1, active compounds read low 0.963 | locus YDR159W, strain sac3, active compounds read low 0.991 | locus YDR162C, strain NBP2, active compounds read low 1.01 | locus YDR195W, strain ref2 0.976 | locus YDR297W, strain sur2, active compounds read low 0.999 | locus YDR318W, strain mcm21, active compounds read low 1.02 | locus YDR334W, strain swr1, active compounds read low 0.989 | locus YDR335W, strain msn5, active compounds read low 1.01 | locus YDR388W, active compounds read low 1.02 | locus YDR392W, strain spt3, active compounds read low 1.03 | locus YDR502C, strain sam2, active compounds read low 1.03 | locus YEL003W, strain gim4, active compounds read low 0.987 | locus YEL037C, strain rad23, active compounds read low 1 | locus YEL061C, strain CIN8 (second series), active compounds read low 1 | locus YEL061C, strain CIN8, active compounds read low 1 | locus YER015W, strain faa2, active compounds read low 0.989 | locus YER016W, strain bim1, active compounds read low 1.02 | locus YER110C, active compounds read low 1.02 | locus YER111C, strain swi4, active compounds read low 0.985 | locus YER155C, strain BEM2 (second series), active compounds read low 1 | locus YER155C, strain BEM2, active compounds read low 0.992 | locus YER167W, strain BCK2, active compounds read low 1 | locus YFR010W, strain ubp6, active compounds read low 0.991 | locus YGL078C, strain dbp3, active compounds read low 1.01 | locus YGL086W, strain mad1, active compounds read low 1 | locus YGL167C, strain pmr1, active compounds read low 0.994 | locus YGL173C, strain kem1, active compounds read low 0.993 | locus YGL227W, strain vid30, active compounds read low 0.99 | locus YGL240W, strain doc1, active compounds read low 1 | locus YGL248W, strain PDE1, active compounds read low 1.01 | locus YGL253W, strain hxk2, active compounds read low 1.01 | locus YGR135W, strain pre9, active compounds read low 1.01 | locus YGR252W, strain gcn5, active compounds read low 1 | locus YHR013C, strain ard1, active compounds read low 0.989 | locus YHR027C, strain rpn1, active compounds read low 1.01 | locus YHR030C, strain SLT2, active compounds read low 0.998 and 1 | locus YHR079C, strain IRE1 (second series), active compounds read low 1.01 | locus YHR079C, strain IRE1, active compounds read low 0.999 | locus YHR094C, strain hxt1, active compounds read low 1.01 | locus YHR129C, strain ARP1, active compounds read low 1 | locus YHR142W, strain chs7, active compounds read low 0.995 | locus YHR200W, strain rpn10, active compounds read low 1.01 | locus YIL066C, strain RNR3, active compounds read low 1.01 | locus YIL073C, strain SPO22, active compounds read low 1.07 | locus YIL125W, strain kgd1, active compounds read low 1.01 | locus YIR030C, strain dcg1, active compounds read low 1.01 | locus YJL092W, strain hpr5, active compounds read low 0.996 | locus YJL095W, strain BCK1 (second series), active compounds read low 1 | locus YJL095W, strain BCK1, active compounds read low 1 and 0.971 | locus YJL115W, strain asf1, active compounds read low 0.995 | locus YJL129C, strain trk1, active compounds read low 0.982 | locus YJL134W, strain LCB3, active compounds read low 1 | locus YJL154C, strain vps35, active compounds read low 0.99 | locus YJL164C, strain tpk1, active compounds read low 1.03 | locus YJL166W, strain qcr8, active compounds read low 0.99 | locus YJL168C, strain set2, active compounds read low 1.01 | locus YJL187C, strain SWE1 (second series), active compounds read low 1.01 | locus YJR043C, strain POL32, active compounds read low 0.982 | locus YJR066W, strain TOR1, active compounds read low 0.952
